From PubChem BioAssay (Tox21)
Where “and” joins values, the source holds several entries; their conditions need not be identical. Identical values can stand only once. Results filed as inconclusive are left out. The source holds several records for some structures; these can differ, active in one and inactive in another. Calls of active or inactive are those of the source. Unless noted, the call rests on the fitted dose curve.

How the values were obtained:
[1] = Nuclear factor erythroid 2-related factor 2/antioxidant responsive element (Nrf2/ARE) small molecule agonists: qHTS cell viability counter screen in human keratinocytes (AID 1919968; active means well fitted curve in the direction sought with a large enough effect in the repeat runs; an effect the other way counts as inactive or inconclusive; further: nearly all actives have a fitted effect of over 55% in size)
Procedure, shortened: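 Cells of the KeratinoSens line were plated at 1,500 per well and left for 5 h before compound transfer from DMSO stocks. After a 23 h incubation (37 C, 5% CO2), CellTiter-Fluor was added. Signal was taken as fluorescence intensity 1 h later.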

[2] = Nuclear factor erythroid 2-related factor 2/antioxidant responsive element (Nrf2/ARE) small molecule agonists: luciferase reporter gene qHTS assay in human keratinocytes (AID 1919969); further: nearly all actives have a fitted effect of over 35% in size; further: potency means the concentration at half of the fitted maximal effect
[3] = molecular target: Gonadotropin-releasing hormone receptor (Homo sapiens) (UniProt P30968); experiment: Human gonadotropin-releasing hormone receptor (GnRHR) small molecule agonists, calcium flux assay in GnRHR-HEK293 cells (AID 1920063); further: nearly all actives have a fitted effect of over 35% in size
Procedure, shortened: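 Compounds dissolved in DMSO are pin-transferred onto dye-loaded GnRHR-HEK293 cells, which were seeded 18 h before at 37 C/5% CO2. Calcium signal is read as fluorescence intensity at 1 s intervals for 3 min.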

[4] = molecular target: KiSS-1 receptor (Homo sapiens) (UniProt Q969F8); experiment: Human kisspeptin (KISS1R) small molecule agonists, calcium flux assay in KISS1R-HEK293 cells (AID 1920064; active means well fitted curve in the direction sought with a large enough effect in the repeat runs; an effect the other way counts as inactive or inconclusive)
Procedure, shortened: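 Cell line: HEK293, stable human KISS1R. Dye loading 1 h at 37 C after 18 h culture. Read: kinetic fluorescence, 480/540 nm, 3 min at 1 s intervals.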

[5] = G protein-coupled receptor (GPCR) small molecule agonists, calcium flux assay: HEK293 wild type cell line counter screen (AID 1920065)
Procedure, shortened: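 Tox21 10K compounds, 15 concentrations each in triplicate, pin-transferred in DMSO onto dye-loaded cells; kinetic read at 480/540 nm for 3 min, 1 s intervals.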

[6] = p53 small molecule agonists, cell-based qHTS assay with human liver microsomes: qHTS cell viability counter screen (AID 1963579); further: nearly all actives have a fitted effect of over 45% in size; further: potency means the concentration at half of the fitted maximal effect
Procedure, shortened: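 Cells carrying the p53 response-element beta-lactamase reporter are treated for 16 h at 37 C with test compounds in the presence of human liver microsomes and NADPH (both 0.5 mg/mL final); ATP-based CellTiter-Glo luminescence then reports viability.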

[7] = p53 small molecule agonists, cell-based qHTS assay with rat liver microsomes: qHTS cell viability counter screen (AID 1963580); further: nearly all actives have a fitted effect of over 45% in size
Procedure, shortened: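 Luminescent ATP readout (CellTiter-Glo, 30 min at room temperature) reports viability of p53RE-bla HCT-116 cells after 16 h at 37 C with test compounds under metabolic activation by rat liver microsomes and NADPH at 0.5 mg/mL final each.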

[8] = p53 small molecule agonists, cell-based qHTS assay: qHTS cell viability counter screen (AID 1963581); further: nearly all actives have a fitted effect of over 45% in size
Procedure, shortened: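 ATP content measured by luminescence in HCT-116 p53RE-bla cells treated 16 h at 37 C, same wells as the reporter screen.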

[9] = molecular target: 5-hydroxytryptamine receptor 2A (Homo sapiens) (UniProt P28223); experiment: 5-hydroxytryptamine receptor 2A (HTR2A) small molecule antagonists, cell-based qHTS assay (AID 1963586); further: nearly all actives have a fitted effect of over 45% in size
Procedure, shortened: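 CHO cells stably expressing human HTR2A were plated for 18 h at 37 C, then loaded with calcium dye for 1 h. Compounds were preincubated 5 min at room temperature before DOI (4 nM solution) was added. Kinetic fluorescence was read for 3 min.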

[10] = molecular target: 5-hydroxytryptamine receptor 2A (Homo sapiens) (UniProt P28223); experiment: 5-hydroxytryptamine receptor 2A (HTR2A) small molecule agonists, cell-based qHTS assay (AID 1963587); further: nearly all actives have a fitted effect of over 30% in size
Procedure, shortened: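 HTR2A-CHO cells, plated 18 h at 37 C/5% CO2, dye-loaded 1 h at 37 C; compounds in DMSO added by pin tool (agonist mode). Intracellular calcium flux read as kinetic fluorescence on FDSS over 2 min at 1 s intervals.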

[11] = molecular target: Muscarinic acetylcholine receptor M1 (Homo sapiens) (UniProt P11229); experiment: Cholinergic receptor muscarinic 1 (CHRM1) small molecule antagonists, cell-based qHTS assay (AID 1963588); further: nearly all actives have a fitted effect of over 40% in size
Procedure, shortened: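 Compounds were tested at 15 concentrations in three independent runs. Dye-loaded CHRM1-CHO cells were exposed 5 min at room temperature before stimulation by acetylcholine added at 50nM. Intracellular calcium was read kinetically on FDSS for 3 min.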

[12] = molecular target: Muscarinic acetylcholine receptor M1 (Homo sapiens) (UniProt P11229); experiment: Cholinergic receptor muscarinic 1 (CHRM1) small molecule agonists, cell-based qHTS assay (AID 1963589); further: nearly all actives have a fitted effect of over 35% in size
Procedure, shortened: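 Homogeneous fluorescence calcium flux, agonist mode. Human M1-expressing CHO cells; compound dosed at 15 concentrations, three independent runs; signal sampled every 1 sec.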

[13] = cAMP Responsive Elements (CRE) small molecule agonists, cell-based qHTS assay (AID 1963590); further: potency means the concentration at half of the fitted maximal effect
Procedure, shortened: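 HEK 293T cells stably bearing CRE-bla were plated at 2,000 cells per well and rested 18 h. Compounds, positive controls or DMSO were added for 3 h at 37 C. LiveBLAzer B/G substrate was then loaded for 2 h at room temperature.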

[14] = cAMP Responsive Elements (CRE) small molecule antagonists, cell-based qHTS assay (AID 1963591; active means well fitted inhibition curve with a large enough effect in the signal ratio in the repeat runs, not every such curve was filed as active; the % refers to the signal ratio)
Procedure, shortened: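 First, CRE-bla HEK293T cells settled 18 h at 37 C. Next, compound and 0.25 uM final NKH477 were applied for 3 h. Last, LiveBLAzer B/G substrate was loaded for 2 h at room temperature.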

[15] = molecular target: Beta-2 adrenergic receptor (Homo sapiens) (UniProt P07550); experiment: Adrenergic beta2 receptor (ADRB2) small molecule antagonists, cell-based qHTS assay (AID 1963592); further: series mostly up to about 92 µM; nearly all actives have a fitted effect of over 50% in size
Procedure, shortened: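 Assay format: CHO-ADRB2 cells, 18-20hr seeding at 37C/5% CO2, then compound plus 1nM isoproterenol agonist mix for 0.5hr RT. Homogeneous time-resolved fluorescence cAMP detection after 1hr, expressed as 665/615 nm ratio.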

[16] = molecular target: D(2) dopamine receptor (Homo sapiens) (UniProt P14416); experiment: Dopamine D2 receptor (DRD2) small molecule agonists, cell-based qHTS assay (AID 1963594); further: nearly all actives have a fitted effect of over 35% in size
Procedure, shortened: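 HEK293 cells stably expressing DRD2 were cultured 24 h at 37 C, then given Ro20-1724 (0.1 mM final) and compounds for 10 min at room temperature. NKH477 (200nM) was then added for 30 min. cAMP was read by HTRF.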

[17] = molecular target: D(2) dopamine receptor (Homo sapiens) (UniProt P14416); experiment: Dopamine D2 receptor (DRD2) small molecule antagonists, cell-based qHTS assay (AID 1963595; active means well fitted inhibition curve with a large enough effect in the signal ratio in the repeat runs, with a control signal flat; the % refers to the signal ratio)
Procedure, shortened: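 Antagonism was scored as restored cAMP in HEK293-DRD2 cells. These cells were stimulated with 200 nM NKH477 and 12 nM quinpirole for 30 min at room temperature, in the presence of 0.1 mM Ro20-1724.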

[18] = molecular target: Beta-2 adrenergic receptor (Homo sapiens) (UniProt P07550); experiment: Adrenergic beta2 receptor (ADRB2) small molecule agonists, cell-based qHTS assay (AID 1963593);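 further: CHO cells stably overexpressing human ADRB2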
Procedure, shortened: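 CHO cells stably over-expressing ADRB2 were plated overnight at 37C, then dosed with compounds plus a stimulation mix containing 100uM IBMX and 25uM Ro-20-1724 for 0.5hr at room temperature. cAMP was measured by HTRF competition, 1hr.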

[19] = p53 small molecule agonists, cell-based qHTS assay (AID 1963582; active means well fitted activation curve with a large enough effect in the signal ratio in the repeat runs, not every such curve was filed as active; the % refers to the signal ratio)
Procedure, shortened: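 16 h compound exposure (37 C) of p53 response element–bla cells, preceded by 5 h recovery at 37 C/5% CO2; read-out via LiveBLAzer B/G FRET substrate, 2 h RT, fluorescence intensity.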

Measured: Potency

Muscarinic acetylcholine receptor M1 (Homo sapiens), sequence (P11229 whole entry, looked up): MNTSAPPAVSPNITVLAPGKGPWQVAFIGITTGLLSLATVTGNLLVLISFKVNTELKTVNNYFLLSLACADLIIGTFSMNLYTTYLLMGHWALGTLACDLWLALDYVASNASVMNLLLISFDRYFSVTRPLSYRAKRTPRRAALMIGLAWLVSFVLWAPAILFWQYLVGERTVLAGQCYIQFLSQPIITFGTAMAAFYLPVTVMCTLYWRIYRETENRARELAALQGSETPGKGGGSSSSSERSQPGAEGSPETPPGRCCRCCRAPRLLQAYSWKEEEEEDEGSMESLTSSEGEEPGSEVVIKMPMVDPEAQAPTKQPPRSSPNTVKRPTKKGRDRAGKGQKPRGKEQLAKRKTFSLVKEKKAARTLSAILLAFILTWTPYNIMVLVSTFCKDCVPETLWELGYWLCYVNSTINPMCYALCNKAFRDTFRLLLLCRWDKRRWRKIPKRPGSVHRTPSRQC
5-hydroxytryptamine receptor 2A (Homo sapiens), sequence (P28223 whole entry, looked up): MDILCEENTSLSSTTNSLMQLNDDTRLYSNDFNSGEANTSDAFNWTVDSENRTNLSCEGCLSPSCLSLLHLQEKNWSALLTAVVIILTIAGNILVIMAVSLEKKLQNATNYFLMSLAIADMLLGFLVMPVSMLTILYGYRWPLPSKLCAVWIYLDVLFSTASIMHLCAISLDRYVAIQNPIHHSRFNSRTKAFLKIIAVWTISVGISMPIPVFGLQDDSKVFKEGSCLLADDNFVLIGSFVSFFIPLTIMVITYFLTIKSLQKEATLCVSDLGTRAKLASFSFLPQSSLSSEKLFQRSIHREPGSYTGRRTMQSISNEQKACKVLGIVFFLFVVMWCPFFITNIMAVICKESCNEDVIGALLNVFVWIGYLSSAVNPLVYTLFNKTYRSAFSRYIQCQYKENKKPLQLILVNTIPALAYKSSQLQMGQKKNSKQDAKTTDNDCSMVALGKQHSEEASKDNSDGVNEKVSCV
Beta-2 adrenergic receptor (Homo sapiens), sequence (P07550 whole entry, looked up): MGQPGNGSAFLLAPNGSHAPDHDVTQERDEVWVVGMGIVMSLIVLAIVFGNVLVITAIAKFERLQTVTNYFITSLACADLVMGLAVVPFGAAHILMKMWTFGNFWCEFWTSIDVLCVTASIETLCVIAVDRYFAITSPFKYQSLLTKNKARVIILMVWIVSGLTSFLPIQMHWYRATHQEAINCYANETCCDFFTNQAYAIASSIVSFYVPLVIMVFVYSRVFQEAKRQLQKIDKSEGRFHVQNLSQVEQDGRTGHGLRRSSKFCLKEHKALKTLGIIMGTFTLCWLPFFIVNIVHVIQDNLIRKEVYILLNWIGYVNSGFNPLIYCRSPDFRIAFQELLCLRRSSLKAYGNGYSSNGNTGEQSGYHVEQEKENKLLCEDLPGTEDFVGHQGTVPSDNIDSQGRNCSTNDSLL
KiSS-1 receptor (Homo sapiens), sequence (Q969F8 whole entry, looked up): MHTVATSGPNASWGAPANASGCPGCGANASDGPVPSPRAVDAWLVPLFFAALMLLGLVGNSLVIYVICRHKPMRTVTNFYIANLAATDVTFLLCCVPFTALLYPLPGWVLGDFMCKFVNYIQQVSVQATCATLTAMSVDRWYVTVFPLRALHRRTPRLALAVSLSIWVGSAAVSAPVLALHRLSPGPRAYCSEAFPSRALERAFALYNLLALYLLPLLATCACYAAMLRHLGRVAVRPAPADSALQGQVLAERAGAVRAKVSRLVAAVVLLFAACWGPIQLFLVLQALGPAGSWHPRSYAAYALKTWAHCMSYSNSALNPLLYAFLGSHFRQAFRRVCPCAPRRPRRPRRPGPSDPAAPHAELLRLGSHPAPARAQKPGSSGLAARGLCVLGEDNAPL
D(2) dopamine receptor (Homo sapiens), sequence (P14416 whole entry, looked up): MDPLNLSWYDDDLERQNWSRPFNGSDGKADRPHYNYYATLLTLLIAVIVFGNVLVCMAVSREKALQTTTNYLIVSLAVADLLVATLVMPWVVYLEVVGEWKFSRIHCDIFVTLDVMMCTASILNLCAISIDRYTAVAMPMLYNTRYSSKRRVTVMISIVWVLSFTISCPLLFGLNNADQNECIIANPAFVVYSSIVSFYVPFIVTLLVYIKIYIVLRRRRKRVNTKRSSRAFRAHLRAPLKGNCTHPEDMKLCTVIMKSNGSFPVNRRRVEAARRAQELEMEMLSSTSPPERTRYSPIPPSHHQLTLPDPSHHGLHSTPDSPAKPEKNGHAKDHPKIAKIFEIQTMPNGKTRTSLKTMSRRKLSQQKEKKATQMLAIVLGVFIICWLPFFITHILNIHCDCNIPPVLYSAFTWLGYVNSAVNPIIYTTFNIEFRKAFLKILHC
Gonadotropin-releasing hormone receptor (Homo sapiens), sequence (P30968 whole entry, looked up): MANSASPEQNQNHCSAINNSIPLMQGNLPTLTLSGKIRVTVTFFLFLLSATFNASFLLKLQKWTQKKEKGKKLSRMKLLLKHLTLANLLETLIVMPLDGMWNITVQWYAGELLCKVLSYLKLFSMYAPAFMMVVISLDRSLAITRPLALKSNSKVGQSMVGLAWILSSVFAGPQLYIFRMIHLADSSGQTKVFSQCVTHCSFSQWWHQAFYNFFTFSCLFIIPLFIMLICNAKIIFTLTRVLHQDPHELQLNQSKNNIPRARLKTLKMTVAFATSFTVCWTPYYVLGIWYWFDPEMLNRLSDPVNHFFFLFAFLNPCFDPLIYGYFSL

Cc1[nH]c(=O)n(C(C)(C)C)c(=O)c1Cl
not listed: [18] | [19]
inactive: all other assays above

Clc1cccc(Cl)c1
not listed: [19]
inactive: all other assays above

CCCCN(CCCC)SN(C)C(=O)Oc1cccc2c1OC(C)(C)C2
active: [2] 24.7 µM and 54.5 µM
not listed: [13] | [19]
inactive: all other assays above

O=C(O)CF
not listed: [13] | [18] | [19]
inactive: all other assays above

CNC(=O)O/N=C/C(C)(C)S(C)(=O)=O
not listed: [19]
inactive: all other assays above

CNC(=O)CSP(=S)(OC)OC
not listed: [15] | [19]
inactive: all other assays above

CCCN(CCOc1c(Cl)cc(Cl)cc1Cl)C(=O)n1ccnc1
active: [13] 27.9 µM and 48.6 µM
not listed: [18]
inactive: all other assays above

CN(C)[C@@H]1C(=O)C(C(N)=O)=C(O)[C@@]2(O)C(=O)C3=C(O)c4c(O)cccc4[C@@](C)(O)[C@H]3[C@H](O)[C@@H]12
not listed: [16] | [19]
inactive: all other assays above

Cc1ccc([N+](=O)[O-])cc1C
not listed: [14] | [18] | [19]
inactive: all other assays above

Clc1cccc(Cl)c1Cl
not listed: [19]
inactive: all other assays above

CC[N+]1(C)CCCC1
70.3 µM (active) and inactive: [2]
41.8 µM (active) and inactive: [6]
not listed: [19]
inactive: all other assays above

CCOP(=S)(OCC)SCSC(C)(C)C
not listed: [9] | [18]
inactive: all other assays above

ClC(Cl)c1ccccc1
not listed: [18] | [19]
inactive: all other assays above

Cc1cc(Cl)ccc1N
not listed: [15] | [19]
inactive: all other assays above
